S1P4 agonist: agonists of human S1P4 receptor; actives 0.35% (n = 220,000); O95977; S1P4-expressing cell line, agonist reporter assay; activation, % at 4.98 µM; in the data active means activation above about 11%
Target sequence (O95977 whole entry, looked up): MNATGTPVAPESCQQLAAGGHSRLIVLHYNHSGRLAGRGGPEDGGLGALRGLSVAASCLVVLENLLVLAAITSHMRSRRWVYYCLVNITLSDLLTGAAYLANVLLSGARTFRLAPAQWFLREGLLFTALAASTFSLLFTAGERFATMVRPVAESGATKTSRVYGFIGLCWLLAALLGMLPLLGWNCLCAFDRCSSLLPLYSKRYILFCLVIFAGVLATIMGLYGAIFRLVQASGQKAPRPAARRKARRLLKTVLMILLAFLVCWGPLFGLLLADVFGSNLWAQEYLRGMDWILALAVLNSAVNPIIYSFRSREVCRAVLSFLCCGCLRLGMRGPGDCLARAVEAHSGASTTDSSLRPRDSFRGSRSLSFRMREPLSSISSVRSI
CHOP inhibitor: blocks CHOP induction under ER stress; CHO-K1 CHOP-promoter luciferase, tunicamycin-induced, 15-18 h; AID 2732; inhibition, % at 10 µM; actives 3.8% (n = 220,000);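 active means compounds that reduced the stress-induced luciferase reporter signal by more than about 70% of percent inhibition, limit read from the data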
Hsp70 activator: switches on Hsp70 transcription | actives 0.04% (n = 200,000) | HeLa Hsp70 promoter luciferase reporter, luminescence; scaled: vehicle 0, proteasome-inhibitor control 100% | AID 1203 | activation, % at 10 µM;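 active means activation above the mean across all tested compounds plus 3 SD, cutoff set per campaign, cut at about 5.5% in these data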
S1P4 antagonist: blocks the human S1P4 receptor; O95977; S1P4-expressing cells, antagonist mode, reporter read-out; inhibition, % at 4.98 µM; actives 0.26% (n = 220,000); in the data active means inhibition above about 29%
Each line names hits and unclear results; the compound was inactive in the other large screens. Hits are enriched below; roughly 4.2% of the tested compounds scored in any of these assays.

Cn1nc(-c2ccc(N3CCCCC3)c(NC(=O)c3ccco3)c2)c2ccccc2c1=O	CHOP inhibitor 88
CSc1nc(-c2ccco2)nn1C(=O)c1ccccc1	none
CC(=O)Nc1ccc(-c2csc(NC(=O)C3CCN(S(=O)(=O)c4cccs4)CC3)n2)cc1	CHOP inhibitor 81
COc1cccc(NC(=O)Nc2nnc(N3C(C)CCCC3C)s2)c1 (stereo unspecified)	none (no result: Hsp70 activator)
CC(=O)NCCCc1nc2ccccc2n1Cc1ccccc1C	none
CCC(SC1=NCCS1)C(=O)Nc1nnc(-c2ccccc2OC)s1 (stereo unspecified)	CHOP inhibitor 86
CCOc1cc(CNc2ccc(N(C)C)cc2)cc(Br)c1OCC(=O)NC(C)(C)C	CHOP inhibitor 95
CC(=O)c1ccc(N=Nc2ccc(N(C)C)cc2)cc1	none
CCC(NC(=O)c1cccc(Cn2cc([N+](=O)[O-])cn2)c1)c1ccc(C(C)C)cc1 (stereo unspecified)	none
COCCCn1c(SCc2nc3ccccc3c(=O)[nH]2)nc2ccccc2c1=O	none
CC(C)OC(=O)Cn1cnc2ccc(Br)cc2c1=O	none
Oc1ccc(/C=N/n2c3ccccc3c3ccccc32)cc1	CHOP inhibitor 91
CC(=O)c1sc(N/N=C\c2cccc(Br)c2)nc1C	CHOP inhibitor 81.0
CSc1cccc(NC(=O)C(C)Sc2ccc(C)cc2)c1 (stereo unspecified)	CHOP inhibitor 77.9
Cc1ccc(NCCC(=O)c2cccs2)cc1Cl	CHOP inhibitor 79.8
COc1cccc(C(=O)NN2C(=O)C3C4C=CC(O4)C3C2=O)c1 (stereo unspecified)	none
CNC(=S)N=Nc1c(O)[nH]c2ccc(C(C)C)cc12	CHOP inhibitor 92.8
Cc1ccc(Cl)cc1N1CCN(C(=O)c2cc3c(=O)[nH]c4ccccc4c3n2C)CC1	CHOP inhibitor 93.5
CCN(CC)S(=O)(=O)c1ccc(Oc2ccc(S(=O)(=O)N(CC)CC)cc2)cc1	CHOP inhibitor 72
Cc1ccc(C)c(NC(=S)NC(NC(=O)OCc2ccccc2)C(Cl)(Cl)Cl)c1 (stereo unspecified)	CHOP inhibitor 91.8
Cn1ccnc1Sc1cc(NCCCO)c([N+](=O)[O-])c2nonc12	CHOP inhibitor 96
CCc1cc2c(N3CCN(c4ccccc4)CC3)ncnc2s1	CHOP inhibitor 77
Cc1ccc(NC(=O)C(OC(=O)c2cc(C)oc2C)c2ccccc2)cc1 (stereo unspecified)	none
CC(c1ccccc1)N1C(=O)/C(=C/c2ccncc2)SC1=S (stereo unspecified)	CHOP inhibitor 86 (no result: Hsp70 activator)
Cc1cccc(OCc2nc(C#N)c(NCc3ccc4c(c3)OCO4)o2)c1	none
Cc1c(NC(=O)COC(=O)c2ccc[nH]c2=O)c(=O)n(-c2ccccc2)n1C	none
CCOc1ccccc1NC1c2ccccc2C(=O)N1Cc1ccco1 (stereo unspecified)	none
CC(SC1=NCCS1)C(=O)Nc1nnc(-c2ccc(Br)cc2)s1 (stereo unspecified)	CHOP inhibitor 86
O=C(Nc1cccnc1)c1c(O)c2cccc3c2n(c1=O)CC3	CHOP inhibitor 80.2
CCn1c(C)[n+](CC)c2ccc(S(=O)(=O)NC)cc21	none
C#CC[N+]1(CC#Cc2ccccc2)CCOCC1	none
Cc1cccc(NC(=O)Nc2nnc(N3CCCCC3C)s2)c1C (stereo unspecified)	CHOP inhibitor 80
CCOC(=O)c1ccc(Oc2nc(N(C)C)nc(N(C)C)n2)cc1	CHOP inhibitor 71
O=C(COC(=O)c1ccc[nH]c1=O)c1ccc(Cl)s1	none
O=[N+]([O-])c1cc(-c2ccc(/C=N/c3nc4ccccn4c3-c3ccco3)o2)ccc1Cl	CHOP inhibitor 91
Cc1cc(-c2n[nH]c(=S)n2/N=C/c2ccc(Cl)c([N+](=O)[O-])c2)n[nH]1	none
COCCn1c(SCc2ccc(C(=O)OC)o2)nnc1-c1c[nH]c2ccccc12	none
COc1ccccc1NC(=S)N(CCCN1CCOCC1)Cc1ccccn1	none
Cc1cccc(C)c1NS(=O)(=O)c1ccc(NC(=O)c2ccc(Cl)c([N+](=O)[O-])c2)cc1	CHOP inhibitor 72.5
CSC1=NCCN1C(=O)c1c(-c2ccccc2Cl)noc1C	CHOP inhibitor 89
O=C(c1cc(Cl)ccc1Cl)N1CCN(c2ccccn2)CC1	none
CCOC(=O)c1c(NC(=O)CN(CC)CC)sc2c1CCC2	none
O=C(N/N=C/c1ccc2ncccc2c1)c1cc(-c2cccs2)nc2ccccc12	none (no result: Hsp70 activator)
N#C/C(=C\c1ccccc1[N+](=O)[O-])C(=O)NCc1ccccc1	none (no result: Hsp70 activator)
COCCNC(=O)c1c(N)n(CCC2=CCCCC2)c2nc3ccccc3nc12	CHOP inhibitor 78.4
Cc1cc(N2CCN(c3nc(-c4ccc([N+](=O)[O-])cc4)cs3)CC2)c2ccccc2n1	CHOP inhibitor 82
O=[N+]([O-])c1cc(C(F)(F)F)ccc1NCCNC(=S)Nc1ccc(Cl)cc1	CHOP inhibitor 86.1
N#Cc1nc(-c2ccc(F)cc2)oc1NCc1ccccc1	CHOP inhibitor 81.7
Cc1cc(N2CCC(C)CC2)nc2cccc(O)c12	CHOP inhibitor 82.2
COc1ccc(NC(=O)Cn2nnc(-c3ccccc3NC(=O)c3ccco3)n2)cc1	CHOP inhibitor 82
Brc1ccc(-c2nnc(-c3ccco3)o2)cc1	none
Cc1nn(C)c2nc(-c3cccs3)cc(C(F)(F)F)c12	none
Cc1cc(=O)[nH]c(-n2ncc(C#N)c2N)n1	none
Cc1cccn2c(CNCCCOc3cccnc3)c(C(=O)N3CCOCC3)nc12	none
COc1ccc(-c2ccc(CCC(=O)O)n2CC2CCCO2)cc1 (stereo unspecified)	none
COc1ccccc1NC(=O)c1cc2n(n1)C(C(F)(F)F)CC(c1ccc3c(c1)OCO3)N2 (stereo unspecified)	CHOP inhibitor 88
CCOc1cc(-c2cc(-c3ccc(C)cc3)nc(N)c2C#N)ccc1O	CHOP inhibitor 70.1
O=C(COC(=O)C12CC3CC(CC(C3)C1)C2)N1CCN(S(=O)(=O)c2ccccc2)CC1	none
COc1ccc(/C=N/Nc2nc(Nc3ccccc3)nc(N3CCCC3)n2)cc1[N+](=O)[O-]	CHOP inhibitor 83.5
Cc1ccc2nc(-c3ccc(NC(=O)CSc4nc(N)cc(=O)[nH]4)cc3)sc2c1	CHOP inhibitor 72.6 (no result: Hsp70 activator)
CCCCn1c(=O)c2ccccc2c2ccccc2c1=O	CHOP inhibitor 75.8
CSCCC(NC(=O)c1ccc(Cl)cc1)C(=O)OCC(=O)Nc1cc(Cl)ccc1C#N (stereo unspecified)	none
O=[N+]([O-])c1ccc(-n2nnnc2-c2ccccc2)cc1	none
CCOC(=O)c1c(C)[nH]c(C(=O)COC(=O)C2(C)CC2(Cl)Cl)c1C (stereo unspecified)	CHOP inhibitor 81
CCOC(=O)C1CCCN(CC(=O)Nc2c(C(=O)OC)[nH]c3ccc(Br)cc23)C1 (stereo unspecified)	CHOP inhibitor 76.7
Cc1ccc2[nH]c(=O)c(CN(Cc3nnnn3C3CCCC3)C3CCCCC3)cc2c1	none
Cc1ccc(SCC(=O)Nc2ccc(-c3nnc(-c4ccco4)o3)cc2)cc1	CHOP inhibitor 75.5
CSc1nc(-c2ccco2)nn1C(=O)c1ccc(C)cc1	CHOP inhibitor 80.5
Cc1ccccc1OCc1nnc(SCC(=O)Nc2ccc3nc(SCC(=O)NC(C)(C)C)sc3c2)n1C	CHOP inhibitor 73
